Source: PubChem BioAssay (National Center for Advancing Translational Sciences (NCATS))
FLuc modulator – firefly luciferase modulation, counter-screen for miR-21 project; Potency, µM (series often up to 57.5 µM), usual class: inhibitors; AID 588342; actives 6.9% (n = 360,000); purified FLuc, Km substrates, luminescence inhibition; also: nearly all actives have a fitted effect of over 55% in size
Target sequence (P08659 whole entry, looked up): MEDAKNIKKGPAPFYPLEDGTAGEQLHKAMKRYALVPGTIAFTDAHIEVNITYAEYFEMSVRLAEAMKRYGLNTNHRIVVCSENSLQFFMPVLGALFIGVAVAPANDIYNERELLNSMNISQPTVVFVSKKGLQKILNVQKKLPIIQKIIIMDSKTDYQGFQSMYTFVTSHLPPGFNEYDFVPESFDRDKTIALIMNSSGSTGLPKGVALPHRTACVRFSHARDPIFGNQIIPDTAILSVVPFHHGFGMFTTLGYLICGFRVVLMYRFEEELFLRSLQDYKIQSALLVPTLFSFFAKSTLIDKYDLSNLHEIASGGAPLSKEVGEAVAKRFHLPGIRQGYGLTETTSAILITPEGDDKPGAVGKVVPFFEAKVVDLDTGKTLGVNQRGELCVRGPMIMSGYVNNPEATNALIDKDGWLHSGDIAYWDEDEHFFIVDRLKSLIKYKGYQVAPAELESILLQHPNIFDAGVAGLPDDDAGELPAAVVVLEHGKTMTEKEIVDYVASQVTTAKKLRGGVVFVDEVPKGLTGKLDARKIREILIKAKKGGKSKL
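Purified P. pyralis luciferase (10nM final) with 10uM D-luciferin and 10uM ATP (Km levels) in 50mM Tris acetate pH 7.5, 10mM Mg acetate, 0.01% Tween-20, 0.05% BSA; qHTS 6-point titration, ~60 µM downward; luminescence read.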
Luc counter – Kinase-Glo luciferase inhibition (counter-screen); Kinase-Glo luciferase, ATP luminescence, 8 min; Q27757; AID 1379; Potency, µM (highest dose often 38.3 µM), most hits filed as inhibitors; actives 0.28% (n = 200,000); also: nearly all actives have a fitted effect of over 60% in size
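Kinase-Glo luciferase light output from ATP and luciferin was measured with 10 uM ATP, within the enzyme's linear range. Buffer: 50 mM imidazole pH 7.2, 50 mM KCl, 7 mM MgCl2, 0.01% Tween 20, 0.05% BSA; luminescence read after 8 min at ambient temperature.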
SMN2 splice enh – increases expression of the SMN2 splice variant; HEK293 SMN2-luciferase splicing reporter, luminescence, 30-36 h; Potency, µM (highest dose often 46.1 µM), most hits filed as activators; actives 2.8% (n = 210,000); AID 1458; also: nearly all actives have a fitted effect of over 55% in size
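HEK293 cells carry an SMN2 minigene-luciferase reporter in which exon 7 inclusion puts luciferase in frame. Cells were seeded at 2000 cells/well, attached for 10-12 hours, then exposed to compounds for 30-36 hours at 37C before ONE-Glo luminescence.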
ELG1 genotoxic – inducers of genotoxicity in HEK293T ELG1-luciferase cells. Potency, µM (doses to about 46 µM), most hits filed as activators. HEK293T ELG1-luciferase reporter, luminescence, 16 h. AID 504466. actives 1.3% (n = 330,000); also: nearly all actives have a fitted effect of over 60% in size
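HEK293T cells expressing luciferase-tagged ELG1 were exposed to compound or DMSO vehicle for 16 hr at 37 °C and 5% CO2. Luciferase activity was then measured with ONE-Glo after 30 min at room temperature.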
Rab9 prom act – activators of Rab9 promoter; Huh7 Rab9 promoter-luciferase reporter, luminescence, 24 h; Potency, µM (series often up to 9.22 µM), usual class: activators; actives 2.8% (n = 320,000); also: nearly all actives have a fitted effect of over 60% in size
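Measured in stably transfected Huh7 cells bearing a Rab9 promoter–luciferase construct: 24 h compound treatment at 37 °C, followed by luminescence detection.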
NPC1 prom act – NPC1 promoter activation; Huh7 NPC1 promoter luciferase reporter, 24 h; Potency, µM (series often up to 9.22 µM), hits mostly activators; actives 2.4% (n = 320,000); AID 485313; also: nearly all actives have a fitted effect of over 60% in size
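Luminescence read-out of NPC1 promoter-driven luciferase in stably transfected Huh7 cells; compounds delivered in DMSO and left 24 h at 37C, 5% CO2, qHTS titration format.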
Hits are given with their value; n = inactive; u = inconclusive; x = no result given; [ ] = remark or other dose. Only some compounds are listed: those with a hit (about 7.5% of all), similar ones and a draw of the others. Calls follow the shape of the dose curve; as a rule, active = well fitted curve in the direction sought with a large enough effect; inconclusive = small, poorly fitted or top-dose-only effect, or another doubt; inactive = no such curve, though single readings can be large; an effect the other way counts as inactive or inconclusive.

SMILES	FLuc modulator	Luc counter	SMN2 splice enh	ELG1 genotoxic	Rab9 prom act	NPC1 prom act
Cc1c(N)c(=O)n(-c2ccccc2)n1C	n	n	n	n	n	n
CCOC(=O)CSc1nc(N)c2c3c(sc2n1)CCCC3	9.53µM	n	n	n	n	n
Cc1ccc(C2CCN(C(=O)c3cnn(-c4ccc(C)c(C)c4)c3C3CCN(C(=O)OC(C)(C)C)CC3)C2)cc1 (stereo not given)	n	x	x	x	x	x
COc1ccc(C=C2C(=O)c3ccccc3C2=O)cc1O	3.4µM	7.9µM	n	n	n	n
COc1cc(Cl)ccc1OCc1cc(C(=O)N2CCCCCC2)no1	u	x	x	n	n	n
O=C(N/N=C/C(Br)=C/c1ccccc1)c1n[nH]c2c1CCC2	2.7µM	n	10µM	u	n	u
Cc1cc(C)c2nc(SCC(=O)N3CC(=O)Nc4ccccc43)c(C#N)cc2c1	12µM	n	n	n	n	n
COc1cccc(CNC(=O)Cn2c(C)c3cnn(-c4ccccc4)c(=O)c3c2C)c1	n	x	n	x	x	x
CCOc1cccc2oc(-c3ccccc3Cl)cc(=O)c12	x	n	x	x	x	x
CCOC(=O)C1CCCN(C(=O)c2cc(-c3ccc(C)cc3)nc3ccccc23)C1 (stereo not given)	4.78µM	n	n	n	n	n
O=C(COc1ccccc1)Nc1ccc(S(=O)(=O)N2CCOCC2)cc1	n	n	n	n	n	n
Cn1cc(Br)c(C(=O)N/N=C/c2cccc(OC3CSC3)c2)n1	19µM	n	n	n	n	n
CC(C)=CCC1=C(O)c2ccccc2C(=O)C1=O	x	n	3.98µM	x	x	x
COc1cc(/C=C(\C#N)C(=O)NCC2CCCO2)ccc1OC(C)C (stereo not given)	u	n	n	n	n	n
CCC/C=N/Nc1nc2ccccc2s1	3.4µM	n	u	u	2.8µM	3.5µM
NC(=O)c1ccc(NC(=O)COC(=O)CCN=C2NS(=O)(=O)c3ccccc32)cc1	n	x	x	n	n	n
O=C1OCCC1Sc1nnc(-c2ccc(O)cc2)o1 (stereo not given)	u	n	n	n	n	n
CCCN(CC(=O)Nc1ccccc1C)C(=O)c1ccc(OCc2c(C)noc2C)cc1	n	x	x	n	n	n
COc1cccc(/C=C/C(=O)NCc2ccc3c(c2)OCO3)c1	u	x	x	n	n	n
CN(Cc1ccccc1)S(=O)(=O)c1nnc(NC(=O)c2cccc(Cl)c2)s1	n	x	x	x	x	x
Cc1cc(NC(=O)c2cc(-c3ccc(C)c(C)c3)nc3ccccc23)no1	4.8µM	n	n	n	n	n
Cc1cc(Cl)ccc1OCCCC(=O)OCC(N)=O	27µM	n	n	n	n	n
COC(=O)/C(=C\C(=O)c1ccccc1)Nc1ccc(OC)cc1	u	x	x	n	n	n
COc1ccc(-c2cc(C(=O)NCc3cccnc3)no2)cc1OC	n	n	n	n	n	n
Cc1cc(=S)n(-c2ccccc2)n1C	n	n	n	16.4µM	n	n
SMILES	FLuc modulator	Luc counter	SMN2 splice enh	ELG1 genotoxic	Rab9 prom act	NPC1 prom act
N#Cc1nc(-c2ccco2)oc1NCCc1ccccc1	u	n	n	n	n	n
O=C(NCc1ccccc1)c1cccc(COc2cc(Cl)ccc2Cl)c1	u	n	13µM	u	3.2µM	2.5µM
COc1cccc(/C=C/C(=O)c2ccc[nH]2)c1	2.13µM	n	u	3.66µM	3.16µM	3.16µM
Cc1[nH]c2ccccc2c1C(=O)CSC(=S)N1CCCCC1	9.5µM	n	8.9µM	u	u	u
COc1cc(/C=N/N=C/c2cc(OC)c(O)c(OC)c2)cc(OC)c1O	17µM	n	n	n	n	n
Cc1cc(=O)[nH]c(SCCCOc2ccccc2Cl)n1	23.9µM	n	n	n	n	n
CCOC(=O)c1sc2nc3n(c(=O)c2c1C)CCCCC3	15µM	n	n	u	u	u
COc1ccc(Cl)cc1NC(=O)CSc1nccn1-c1ccc(Cl)cc1	n	x	x	x	x	x
Cc1cc(C)c(S(=O)(=O)Nc2cc(-c3cn4ccccc4n3)ccc2C)cc1C	u	x	n	x	x	x
CCOc1ccc(Nc2ncnc3c2nc2n3CCCCC2)cc1	n	x	x	x	x	x
Cc1cccc(Nc2nc(-c3cccs3)cs2)n1	2.13µM	n	1.41µM	u	2.51µM	u
COc1cc(CNn2cnnc2)ccc1OCC(=O)NC1CCCCC1	n	n	n	n	n	n
CN(C)C(=O)c1ccc(-c2nc(NCc3ccccc3)c3ccccc3n2)cc1	x	n	n	x	x	x
COc1cc(N=c2ssnc2Cl)cc(OC)c1OC	15µM	n	n	n	n	n
CC1=NN(C(N)=S)C(=O)C1N=Nc1cccc2ccccc12 (stereo not given)	16.9µM	n	u	u	u	u
Cc1ccc(Nc2nc(N)nc(-c3oc4ccccc4c3C)n2)cc1	7.57µM	n	12.6µM	9.2µM	n	u
O=C(CSc1nnnn1-c1ccccc1)N1CCCc2ccccc21	n	n	n	n	n	n
COc1ccc(C(=O)OCC(=O)c2ccc(C3CCCCC3)cc2)cc1	n	n	n	6.5µM	n	n
Cc1[nH]c2ccc(C(=O)Nc3ccncc3)cc2c1C	16.9µM	x	x	n	n	n
COc1nc(C)ccc1-c1noc(-c2ccccn2)n1	6.01µM	n	8.91µM	1.16µM	0.562µM	1.26µM
CCOc1ccc(C(C)=O)cc1CN1C(=O)C(=O)N(CC)C1=O	n	n	n	n	n	n
Cc1cccc(/C=C2\CS/C(=C\c3cccc(C)c3)C2=O)c1	8.5µM	n	n	n	n	n
COc1ccccc1N1CCN(/N=C/C(Cl)=C/c2ccccc2)CC1	5.4µM	x	x	n	3.2µM	2.5µM
O=C(/C=C/Nc1ccc(F)cc1Br)c1ccccc1	0.085µM	u	n	0.16µM	0.11µM	0.5µM
Cc1ccc2c(nc3s/c(=C\c4ccc(-c5ccccc5C(=O)O)o4)c(=O)n32)c1C	5.4µM	x	x	n	n	n
SMILES	FLuc modulator	Luc counter	SMN2 splice enh	ELG1 genotoxic	Rab9 prom act	NPC1 prom act
CCOc1cc2c(cc1OCC)CN(C(=O)c1cccc(S(=O)(=O)N3CCCC3)c1)CC2	n	x	x	n	n	n
CCOC(=O)COc1ccccc1C(=O)c1cnn(-c2ccccc2)c1	10.7µM	x	x	u	u	u
N#Cc1cccc(NC(=O)N2CC[C@@]3(CCCN(C(=O)c4cnccn4)C3)C2)c1	x	n	n	x	x	x
COc1cc(OC)cc(C(=O)Nc2cc(-c3cn4cccnc4n3)ccc2C)c1	u	n	n	n	n	n
O=C(NNCc1ccc(O)cc1)c1ccccc1Cl	u	x	x	u	n	n
COc1cc(NC(=O)C2CCN(c3cnc4ccccc4n3)CC2)cc(OC)c1OC	n	x	x	x	x	x
COc1cc(/C=N/NC(=O)c2ccc3c(c2)OCCO3)cc(Cl)c1O	13µM	x	x	n	n	n
